Screens: PubChem, National Center for Advancing Translational Sciences (NCATS)
DT40 TDP1 no CPT = qHTS for Inhibitors of human tyrosyl-DNA phosphodiesterase 1 (TDP1): qHTS in cells in absence of CPT | actives 15% (n = 420,000) | AID 686978, 2013 | Potency, µM (highest dose often 46.2 µM), for inactives: at the highest dose activity change, negative = growth inhibition, hits mostly inhibitors | DT40 Tdp1-/- hTDP1 cells, no CPT, ATP luminescence, 48 h; note: potency is the fitted concentration of half-maximal effect; % is set by controls: 0 for no effect and ±100 for the full control effect; nearly all actives have a fitted effect of over 55% in size
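Compound effects on proliferation are scored in DT40 Tdp1-/-;hTDP1 cells in the absence of CPT. ATP levels (CellTiter-Glo luminescence) are recorded after a ≥48 hr, 37 °C incubation.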
Chronic BCR inh = inhibitors of chronic active B-cell receptor signaling | AID 493014 | Potency, µM (top dose mostly 46.1 µM), without a hit: top-dose activity change, negative = inhibition, usual class: inhibitors | actives 0.05% (n = 340,000) | ABC-DLBCL IkBa-CBG/CBR reporter, luminescence ratio, 4 h; active = well fitted inhibition curve with a large enough effect in the signal ratio, with a control signal flat, not every such curve was filed as active; inconclusive = small, poorly fitted or top-dose-only effect, or effect the other way, or a change in a side signal; the % refers to the signal ratio;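 note: potency is the fitted concentration of half-maximal effect; plate controls were basal doxycycline-induced cells for no effect and cells given 10 µM MG132 for full effect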
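TMD8 ABC-DLBCL cells carrying doxycycline-inducible green luciferase fused to IkappaBalpha plus unfused red luciferase were exposed to compounds (up to 46 uM) for 4 hrs at 37C. Activity came from the overlap-corrected green/red luminescence ratio.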
IL-1B inflam inh = blocks inflammasome-driven IL-1 beta release; actives 4.7% (n = 360,000); activity change, % at 57.5 µM; THP-1 LPS/ATP IL-1B secretion, AlphaLISA, 16 h; stronger effect = lower value; AID 743279; in the data active = activity change below about -50%; inconclusive = mostly about -30% to -49%; note: % is set by controls: 0 for no effect and ±100 for the full control effect
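THP-1 cells pretreated 1 hr with compounds (up to 57.5 uM final), then stimulated with LPS (250 ng/mL final) plus ATP (1.25 mM final); secreted IL-1B measured by AlphaLISA after 16 hr, decreased signal indicating inhibition.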
DT40 TDP1 CPT = growth inhibition of DT40 Tdp1-/-;hTDP1 cells with camptothecin (screen for TDP1 inhibitors) | actives 12% (n = 420,000) | chicken DT40 Tdp1-/-;hTDP1 cells + 20 nM CPT, ATP luminescence, 48 h | Potency, µM (series often up to 46.2 µM), without a hit: at the highest dose activity change, negative = growth inhibition, most hits filed as inhibitors; note: potency is the fitted concentration of half-maximal effect; % is set by controls: 0 for no effect and ±100 for the full control effect; nearly all actives have a fitted effect of over 55% in size
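Cell growth measured by CellTiter-Glo luminescence after a minimum 48 h, 37 C compound exposure with 20 nM CPT in Tdp1-knockout DT40 cells stably expressing hTDP1, seeded 400/well; qHTS titration format.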
MCF10A rerep = DNA re-replication induction in MCF 10a cells; MCF 10A DNA re-replication, Hoechst nuclear intensity, 48 h; Potency, µM (doses to about 46.1 µM), for inactives: top-dose activity, positive = re-replication, hits mostly activators; actives 2.9% (n = 350,000); note: potency is the fitted concentration of half-maximal effect; % of control where 0% means no effect; nearly all actives have a fitted effect of over 50% in size
SW480 rerep = inducers of DNA re-replication in SW480 colon cancer cells. SW480 DNA re-replication, Hoechst DNA content imaging, 48 h. Potency, µM (titrated, usually from 46.1 µM), inactives show at the top dose re-replication activation, actives largely listed as activators. actives 1.8% (n = 340,000); note: potency is the fitted concentration of half-maximal effect; % of control where 0% means no effect; nearly all actives have a fitted effect of over 55% in size
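Treated cells incubate 48 hr (37 C, 5% CO2), are stained 40 min with Hoechst, and nuclear fluorescence is enumerated; a rise in nuclei with high DNA signal marks re-replication.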
* = called active by the depositor; ? = inconclusive; nt = no result shown; [ ] = another dose, or the depositor's remark. Compounds with a hit are over-represented: about 19% of the library has one in this group of screens. Unless noted, calls come from the whole dose curve; as a rule, active = well fitted curve in the direction sought with a large enough effect; inconclusive = small, poorly fitted or top-dose-only effect, or another doubt; inactive = no such curve, though single readings can be large; an effect the other way counts as inactive or inconclusive.

SMILES	DT40 TDP1 no CPT	Chronic BCR inh	IL-1B inflam inh	DT40 TDP1 CPT	MCF10A rerep	SW480 rerep
COc1ccc(NC(=O)CN(C)CC(=O)Nc2cccc3ccccc23)c(OC)c1	?	-7%	-7	?	1%	-3%
CSc1nc(C)cc(OCC(=O)N/N=C/c2ccccc2O)n1	?	?	49	2.9µM*	5.2µM*	?
COc1ccc(C(=O)OCC(=O)Nc2sccc2C(N)=O)cc1[N+](=O)[O-]	-17%	-12%	-7	-10%	-4%	6%
CC(=O)c1c(C)[nH]c(C(=O)OC(C)C(=O)Nc2ccc(C)c(S(=O)(=O)N3CCOCC3)c2)c1C (centres undefined)	29µM*	-4%	40	23µM*	4%	-2%
O=C(Nc1ccccc1)c1cc([N+](=O)[O-])ccc1NCc1cccnc1	?	0%	-10	?	0%	1.3µM*
COc1ccccc1CNC(=O)COC(=O)CCN1C(=O)C2CC=CCC2C1=O (centres undefined)	-6%	nt	-15	5%	nt	nt
Nc1ccccc1Nc1cc(-c2ccccc2)[nH]n1	13µM*	?	-94*	-57%	?	8%
Cc1ccc(-c2noc(CNC(=O)COc3cc(C)c(Br)c(C)c3)n2)cc1	-7%	nt	nt	-2%	nt	nt
CC(=O)c1cccc(NC(=O)c2oc3c(c2C)-c2nn(Cc4ccc(Cl)cc4)cc2CC3)c1	26µM*	nt	nt	?	nt	nt
C=C1C(n2cnc3c(=O)[nH]c(N)nc32)C[C@H](O)[C@H]1CO (some centres undefined)	nt	nt	nt	nt	1%	-8%
COc1ccc(CCNC(=O)c2cc3c(=O)n4ccccc4nc3n(CCN3CCOCC3)c2=N)cc1	2.6µM*	4%	-9	3.7µM*	21µM*	23µM*
O=C(CN1CCN(Cc2ccc(Cl)cc2)CC1)N/N=C/C=C/c1ccccc1[N+](=O)[O-]	18µM*	?	-5	?	?	18%
COc1ccc(OC)c(CN2C(=O)c3ccccc3C2c2nnnn2C(C)C)c1 (centres undefined)	?	nt	32	?	nt	nt
COc1ccccc1N(CC(=O)Nc1cc(S(=O)(=O)N(C)C)ccc1C)S(=O)(=O)c1cccs1	?	-7%	4	?	3%	-2%
COC(=O)[C@@H]1[C@@H]2C[C@H]3c4[nH]c5ccccc5c4CCN3C[C@@H]2CC[C@@H]1O	-13%	nt	nt	?	-1%	0%
CC(C)c1ccc(NC(=O)CSC2=Nc3ccccc3C3=NC(CCC(=O)NC4CCCCC4)C(=O)N23)cc1 (centres undefined)	23µM*	10%	nt	23µM*	nt	nt
c1nc(N2CCC3(CC2)OCCO3)c2[nH]cnc2n1	-23%	-1%	1	-27%	?	3%
CCOc1ccc(C2/C(=C(/O)c3ccc(S(=O)(=O)N4CCCCC4)cc3)C(=O)C(=O)N2CCCOC)cc1OC (centres undefined)	0%	3%	10	-6%	0%	-3%
COc1cccc(-c2nccc(NCCc3c[nH]c4ccc(OC)cc34)n2)c1	?	nt	nt	13µM*	nt	nt
Cc1ccc(NC(=O)CSCC(=O)N2CCN(C(=O)c3ccco3)CC2)cc1	3%	0%	-2	-3%	4%	-4%
O=C(Nc1ccon1)Nc1cccc(Cl)c1Cl	13%	1%	19	-5%	-23%	-16%
CC1=C(C(=O)Nc2ccccc2Cl)C(c2cccc(O)c2)n2ncnc2N1 (centres undefined)	-3%	nt	nt	3%	nt	nt
COCCN(C(=O)COC(=O)CCOc1ccccc1C)c1c(N)n(Cc2ccccc2)c(=O)[nH]c1=O	-5%	-11%	7	-10%	2%	-13%
COc1ccc(NC(=O)c2oc3ccc(S(=O)(=O)N4CCCCC4)cc3c2C)cc1Cl	13µM*	2%	nt	9.2µM*	nt	nt
Cc1cccc(OCC(=O)Nc2nonc2-c2ccc(Br)cc2)c1C	?	nt	nt	18µM*	nt	nt
SMILES	DT40 TDP1 no CPT	Chronic BCR inh	IL-1B inflam inh	DT40 TDP1 CPT	MCF10A rerep	SW480 rerep
COc1ccc2c(c1)CC(NC(=O)Nc1cc(Cl)ccc1OC)CO2 (centres undefined)	?	nt	nt	23µM*	nt	nt
CCOC(=O)[C@@H]1[C@H]2COc3ccccc3[C@@H]2N2C(=O)N(c3ccc(OC)cc3)C(=O)[C@@]12C	?	7%	22	0%	-11%	1%
COc1ccc(CCN(C)c2ncnc3sccc23)cc1OC	-61%	?	-53*	?	0.82µM*	?
COc1ccc(C)cc1NC(=O)c1ccccc1NS(=O)(=O)c1ccc(Cl)s1	6.5µM*	?	?	8.2µM*	21µM*	-20%
CCOc1ccc(NC(=O)C(=O)NCCc2csc(-c3ccc(F)cc3)n2)cc1	9%	nt	nt	-22%	nt	nt
N[C@@H](Cc1ccc(O)c(O)c1)C(=O)O	-28%	nt	-107*	-28%	-5%	-41%
CN(CC(=O)NC(c1ccccc1)c1ccccc1)Cc1nc2ccccc2c(=O)[nH]1	?	-23%	-14	?	?	-4%[9.22 µM]
COc1ccc(C(=O)Oc2ccc3oc(=O)sc3c2)cc1	?	?	-6	13µM*	-3%	-2%
O=C(c1cc2cc(Br)ccc2o1)N1CCCCC1	21µM*	?	-19	?	-2%	-2%
